The values that follow come from PubChem BioAssay (NCATS).

One assay has as its system MCC-13. In words: qHTS assay to identify novel small-molecules to repurpose for Merkel cell carcinoma treatment (AID 1296009). Also: nearly all actives have a fitted effect of over 60% in size. Also: potency is read from the fitted curve at half-maximal effect. As to conditions: MCC and control cell lines, CellTiter-Glo viability, 72 h; series mostly up to 46 µM. In a few lines:
(§1)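 Cells were treated for 72 hr at 37 degree celsius with compounds in 8- or 11-point dose response. Viability was read by CellTiter-Glo luminescence, normalized to no-cell (cytotoxicity) and DMSO controls.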

For the next assay, the system named is MCC-26. The description is as above. Conditions: MCC and control cell lines, CellTiter-Glo viability, 72 h; series mostly up to 46 µM. In a few lines: as §1
(ATP-based viability assays read luminescence as a measure of living cells.)

For a further assay, the system named is MKL-1. Described as above. As to conditions: MCC and control cell lines, CellTiter-Glo viability, 72 h; series mostly up to 46 µM. In a few lines:
as §1

The next assay has as its system MKL-2. The description is as above. As to conditions: MCC and control cell lines, CellTiter-Glo viability, 72 h; series mostly up to 46 µM. In a few lines:
as §1

In a further assay the test system is NIH3T3. The assay is described as above. Conditions: MCC and control cell lines, CellTiter-Glo viability, 72 h; at 44.8 µM (top of the series) unless noted. Summed up:
as §1

In the next assay the test system is UISO. Described as above. As to conditions: MCC and control cell lines, CellTiter-Glo viability, 72 h; series mostly up to 46 µM. In a few lines: as §1
A further assay concerns WaGa. The assay is described as above. Conditions: MCC and control cell lines, CellTiter-Glo viability, 72 h; series mostly up to 46 µM. In a few lines:
as §1

The test system of the next assay is C33A. In words: Primary qHTS to identify gynecologic anti-cancer compounds using libraries of approved drugs and bioactive compounds (AID 1345084). Also: nearly all actives have a fitted effect of over 55% in size. Conditions: Gynecologic cancer cell panel viability, ATPlite luminescence, 48 h; series mostly up to 57.5 µM. In a few lines:
(§2)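 48 h compound exposure at 37 C, 5% CO2; five-point qHTS. ATPlite luminescence readout of cell ATP.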

For the next assay, the system named is CAOV3. The assay is described as above. Conditions: Gynecologic cancer cell panel viability, ATPlite luminescence, 48 h; series mostly up to 57.5 µM. Summed up:
as §2

The next assay has as its system HEK293T. Description: qHTS assay to identify novel small-molecules to repurpose for Merkel cell carcinoma treatment (AID 1296009). Also: nearly all actives have a fitted effect of over 60% in size. Also: potency is read from the fitted curve at half-maximal effect. As to conditions: MCC and control cell lines, CellTiter-Glo viability, 72 h; at 44.8 µM (top of the series) unless noted. Summed up:
as §1
(In general: Quantitative high-throughput screening tests each substance at several concentrations.)

SMILES strings stand for the structures. Inconclusive results are not listed. Activity calls are given as the source filed them. Calls follow the shape of the dose curve; as a rule, active = well fitted curve in the direction sought with a large enough effect; inconclusive = small, poorly fitted or top-dose-only effect, or another doubt; inactive = no such curve, though single readings can be large; an effect the other way counts as inactive or inconclusive.

Take `CO/N=C(\C(=O)O)c1csc(NC(=O)CCl)n1`: the Potency entry in the assay on MCC-13, with MCC-26, in the assay on MKL-1, with MKL-2, in the assay on UISO and in the assay on WaGa was “inactive” each time. In the assay with C33A, the Potency result was “inactive”. For the same compound, in the assay on NIH3T3, the outcome was inactive.
Regarding `COc1cc2c(cc1OC)C(=O)CC2`, the Potency entry in the assay on MCC-13, in the assay on MCC-26, with MKL-1, with MKL-2, in the assay with UISO and in the assay on WaGa was “inactive” throughout. In addition, the Potency entry in the assay with C33A and in the assay with CAOV3 was “inactive” in each case. Besides, the result with NIH3T3 was inactive.
As to `Nc1c[n+](N2CCOCC2)no1`, the compound was called inactive with HEK293T and in the assay on NIH3T3. The Potency entry in the assay with MCC-13, in the assay with MKL-1, in the assay on MKL-2, in the assay on UISO, in the assay on WaGa and in the assay with C33A was “inactive” throughout. Moreover, in the assay on CAOV3, the Potency result is “inactive”.
In the case of `CCOC(=O)C(=O)CCCCCCl`, the Potency result with MCC-13, with MCC-26, in the assay with MKL-1, in the assay on MKL-2, with UISO and in the assay on WaGa was “inactive” throughout. The Potency result in the assay with C33A was “inactive”. In addition, the call with NIH3T3 was inactive.
For `CCCCCOc1ccc(C2SC(=O)NC2=O)cc1OCC` (configuration not stated), the Potency result with MCC-13, with MCC-26, in the assay on MKL-1, in the assay with MKL-2, with UISO and in the assay on WaGa was “inactive” each time. Further, the Potency result with C33A and in the assay on CAOV3 was “inactive” each time. Also, the result in the assay with NIH3T3 was inactive.
For `N=C(N)c1ccc(OCCCOc2ccc(C(=N)N)cc2)cc1`, the Potency result in the assay with MCC-13, with MCC-26, in the assay on MKL-1, in the assay on MKL-2, in the assay on UISO and in the assay on WaGa was “inactive” throughout. In addition, the Potency result with C33A and in the assay with CAOV3 was “inactive” throughout. Further, in the assay with NIH3T3, the compound was classed as inactive.
On to `CCC1(c2cnc[nH]2)Cc2ccccc2C1`, for which the Potency entry in the assay on MCC-13, with MCC-26, in the assay with MKL-1, in the assay on MKL-2, with UISO and in the assay on WaGa was “inactive” each time. The Potency entry with C33A was “inactive”. The compound was classed as inactive in the assay on NIH3T3.
In the case of `CCOC(=O)Oc1ccc(CCNC(=O)[C@H](CCSC)NC(C)=O)cc1OC(=O)OCC`, the Potency result in the assay with MCC-13, with MCC-26, in the assay with MKL-1, in the assay with MKL-2, in the assay on UISO and in the assay on WaGa was “inactive” throughout. Besides, the Potency result in the assay on C33A and in the assay with CAOV3 was “inactive” in each case. For the same compound, the result with NIH3T3 was inactive.
Consider `CC(C)=CCC/C(C)=C/CC/C(C)=C/CCC(=O)OC/C=C(\C)CCC=C(C)C`, for which the Potency result in the assay with MCC-13, with MCC-26, with MKL-1, in the assay on MKL-2, with UISO and in the assay on WaGa was “inactive” throughout. For the same compound, the Potency entry in the assay with C33A and with CAOV3 was “inactive” each time. For the same compound, the result in the assay on NIH3T3 was inactive.
Turning to `Nc1nc(=O)n([C@@H]2O[C@H](CO)[C@@H](O)[C@@H]2F)cc1I`, in the assay with HEK293T, the result was inactive. Further, the Potency entry with MCC-26, with MKL-1, with MKL-2, in the assay on C33A and in the assay with CAOV3 was “inactive” throughout.
Turning to `O=C1Nc2cc(Cl)ccc2Oc2ccccc21`, the compound was called inactive in the assay on HEK293T. Further, the Potency result in the assay on MCC-13, in the assay with MCC-26, with MKL-1, in the assay with MKL-2, with WaGa and in the assay with C33A was “inactive” in each case. Also, the Potency entry in the assay on CAOV3 is “inactive”.
On to `CC(C(O)c1ccccc1)N(C)CCOC(c1ccccc1)c1ccccc1` (configuration not stated), for which the Potency result in the assay on MCC-13 and with MCC-26 was “inactive” throughout.
For `Cc1cccc(C)c1NC(=O)c1ccc(N)cc1`, the Potency entry in the assay on MCC-13, in the assay on MCC-26, in the assay on MKL-1, with MKL-2, with UISO and in the assay with WaGa was “inactive” throughout. Also, in the assay on C33A, the Potency entry is “inactive”. The outcome with NIH3T3 was inactive.
For the compound `CCN1CCN(c2cc(-c3ccc(F)cc3)c3c(n2)CCCCCC3)CC1`, the Potency entry in the assay with MCC-13, in the assay with MCC-26, with MKL-1, in the assay on MKL-2, in the assay with UISO and in the assay on WaGa was “inactive” in each case. Further, the Potency result in the assay on C33A and in the assay on CAOV3 was “inactive” in each case. In addition, the outcome in the assay on NIH3T3 was “inactive [at 17.4 µM]”.
As for `CN(C)CCCOC1(Cc2ccccc2)CCCCCC1`, the call in the assay with HEK293T was inactive. Moreover, the Potency entry with MCC-13, in the assay with MKL-1, in the assay with MKL-2, in the assay with UISO, with WaGa and in the assay with C33A was “inactive” in each case. In addition, in the assay with CAOV3, the Potency result was “inactive”.
Turning to `CCOC(=O)c1ccc(O)c(O)c1`, the compound was classed as inactive with HEK293T. The Potency entry in the assay with MCC-26, in the assay with C33A and with CAOV3 was “inactive” in each case. In addition, the Potency in the assay with MKL-1 is 5.96 µM (active).
Take `CCS(=O)(=O)c1ccc(OC)c(C(=O)OC)c1`: the call with HEK293T and in the assay with NIH3T3 was inactive. The Potency entry in the assay with MCC-13, in the assay on MKL-1, with MKL-2, in the assay on UISO, in the assay with WaGa and in the assay with C33A was “inactive” in each case. Moreover, the Potency entry with CAOV3 was “inactive”.
With `NC(=O)COCCN1CCN(C(c2ccccc2)c2ccc(Cl)cc2)CC1` (configuration not stated), the Potency entry in the assay with MCC-13, in the assay on MCC-26, in the assay on MKL-1, in the assay on MKL-2, in the assay with UISO and with WaGa was “inactive” in each case. Also, the Potency entry with C33A was “inactive”. Also, in the assay with NIH3T3, the outcome was inactive.
Regarding `CN1C(=O)CC(C)(c2ccccc2)C1=O` (configuration not stated), the Potency entry in the assay on MCC-13, in the assay on MCC-26, in the assay with MKL-1, in the assay with MKL-2, in the assay on UISO and in the assay with WaGa was “inactive” throughout. Further, the Potency result with C33A and in the assay with CAOV3 was “inactive” in each case. The result in the assay with NIH3T3 was inactive.
Regarding `CC(=O)O[C@@H]1C(=O)O[C@@H]2[C@H]1OC(=O)[C@@H]2OC(C)=O`, the Potency entry in the assay with MCC-13, in the assay on MCC-26, with MKL-1, with MKL-2, with UISO and in the assay with WaGa was “inactive” in each case. The Potency entry with C33A is “inactive”.
